PubChem BioAssay
The source made the active and inactive calls. Unless noted, the rule behind the calls is not given here.

Legend:
[1] = test system: XIP peptide (Xip251-270) binding; experiment: XIP fragment 251-270 binding compounds – biochemical, small-molecule microarray, fluorescence 635/667 nm, 0.1 µg/mL protein, primary screen (AID 1182); details: fluorescent protein binding, 635 nm, higher = more signal, called active from +8 up or from −8 down
XIP peptide (Xip251-270) = experiment: compounds binding XIP fragment 251-270 – biochemical, small-molecule microarray, fluorescence 635/667 nm, 0.5 µg/mL protein, primary screen (AID 1183); details: fluorescence 635 nm, higher = more signal
[2] = blood-stage malaria parasite viability loss – strain 3D7, DAPI fluorescence, 100 nL, primary screen (AID 1184);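 note: parasites grown inside human red blood cells in medium with human serum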; details: P. falciparum 3D7 growth, 3 d, higher = more signal
[3] = target: Homeobox protein Hox-A13 (Mus musculus) (UniProt Q62424); experiment: disruptors of Hoxa13 oligonucleotide interaction – biochemical, fluorescence polarization, labeled oligonucleotide, primary screen (AID 1185); details: Hoxa13:DNA binding, 15 min, higher = more signal, called active from +8 up or from −8 down
Chain of Homeobox protein Hox-A13 (Mus musculus) (Q62424 whole entry, looked up): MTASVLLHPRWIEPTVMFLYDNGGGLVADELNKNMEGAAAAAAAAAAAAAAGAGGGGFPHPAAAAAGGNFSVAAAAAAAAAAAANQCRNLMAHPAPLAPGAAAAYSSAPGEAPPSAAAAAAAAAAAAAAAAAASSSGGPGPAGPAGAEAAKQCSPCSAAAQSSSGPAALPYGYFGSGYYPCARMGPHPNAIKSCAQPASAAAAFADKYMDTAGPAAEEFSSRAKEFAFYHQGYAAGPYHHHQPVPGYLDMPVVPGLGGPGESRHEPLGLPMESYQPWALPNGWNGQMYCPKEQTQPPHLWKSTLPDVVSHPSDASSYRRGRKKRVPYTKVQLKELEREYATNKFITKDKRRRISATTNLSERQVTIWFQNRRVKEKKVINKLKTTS

[4] = blockers of DNA damage checkpoint Chk1 activation – imaging, HeLa, hydroxyurea, phospho-Chk1 antibody, percent positive cells, primary screen (AID 1186); details: hydroxyurea-induced phospho-Chk1 immunofluorescence imaging, higher = more signal
[5] = blockers of DNA damage checkpoint Chk1 activation – imaging, HeLa, hydroxyurea, phospho-Chk1 nuclear intensity, primary screen (AID 1187); details: hydroxyurea-induced phospho-Chk1 immunofluorescence imaging, higher = more signal

Row | Compound | composite z-score [1] | composite z-score (XIP peptide (Xip251-270)) | z-score [2] | z-score [3] | z-score [4] | z-score [5]
1 | COC(=O)[C@@]1(Cc2ccc(OC)cc2)[C@H]2c3cc(C(=O)N(C)C)n(Cc4ccc(C)c(F)c4F)c3C[C@H]2CN1C(=O)c1ccccc1 | -0.0903 (inactive) | 0.465 | -1.13 | -1.93 (inactive) | 0.758 (inactive) | 0.0937 (inactive)
2 | CC(C)NC(=O)[C@@]1(Cc2ccccc2I)c2ccccc2C(=O)N(C2CCCCC2)[C@H]1c1ccc(CO)cc1 | 1.02 (inactive) | 0.84 | -1.89 | -4.58 (inactive) | 0.551 (inactive) | 0.615 (inactive)
3 | CCOC(=O)C1=C[C@@H](c2ccccc2)N(S(=O)(=O)c2ccc(C)cc2)[C@H]1c1ccc(F)cc1 | 0.346 (inactive) | 0.382 | -2.17 | -0.178 (inactive) | 0.0332 (inactive) | -0.293 (inactive)
4 | COCCOC(=O)N1C(=O)[C@@]2(c3cc(C#CCNC(N)=O)ccc31)[C@H](c1ccc(OCCO)cc1)N1[C@H](c3ccccc3)[C@H](c3ccccc3)OC(=O)[C@H]1[C@@H]2C(=O)Nc1nc2ccccc2s1 | 0.329 (inactive) | -0.444 | -1.08 | 0.967 (inactive) | 0.0818 (inactive) | 0.238 (inactive)
5 | O=C1OCCC/C=C\[C@H]2OC34C=CCN(CCN5CCOCC5)C(=O)[C@H]3N(CCCCCO)C(=O)[C@@H]4C12 (stereo not given in full) | 0.853 (inactive) | -0.733 | 1.82 | -4.6 (inactive) | 0.564 (inactive) | 0.292 (inactive)
6 | C=CCC(OC(C)=O)[C@@H]1[C@@H](N(Cc2cc3ccccc3o2)C(=O)c2ccc(C)cc2)c2cc(OCCCO)ccc2N1C(=O)c1ccc2ccccc2n1 (stereo not given in full) | 0.167 (inactive) | -0.442 | -0.863 | -1.79 (inactive) | 0.347 (inactive) | 0.295 (inactive)
7 | COc1ccc([Si](C)(C)[C@@H]2[C@@H](CC(=O)N(CCO)Cc3ccccc3)O[C@]3(C(=O)N(Cc4cccc(N5CCC5=O)c4)c4ccccc43)[C@H]2C)cc1 | 1.09 (inactive) | 0.756 | -2.5 | -1.54 (inactive) | -0.0556 (inactive) | -0.0513 (inactive)
8 | O=C1c2ccccc2[C@](Cc2ccccc2I)(C(=O)NCc2ccccc2)[C@H](c2ccc(CO)cc2)N1Cc1ccccc1C(F)(F)F | 0.696 (inactive) | -1.14 | -0.794 | -1.29 (inactive) | -0.361 (inactive) | -0.331 (inactive)
9 | C=CC(=O)O[C@@H](Cc1ccccc1)[C@H]1C2C=CCCC=C2CN1Cc1cccc(Cl)c1 (stereo not given in full) | -0.244 (inactive) | -2.01 | -0.0093 | -3.7 (inactive) | 0.171 (inactive) | 0.304 (inactive)
10 | C=CC[C@]1(C(=O)O)N=C(c2ccc(OCCCO)cc2)O[C@H]1c1ccccc1 | 1.81 (inactive) | 0.615 | -1.63 | -4.1 (inactive) | -0.0836 (inactive) | 0.409 (inactive)
11 | COC(=O)C[C@H]1O[C@]2(C(=O)N(Cc3ccccc3)c3ccc(I)cc32)[C@@H](C)[C@@H]1[Si](C)(C)c1ccc(OC)cc1 | -0.0923 (inactive) | -0.0988 | -3.07 | 1.04 (inactive) | -0.504 (inactive) | -0.584 (inactive)
12 | COc1cc2c(cc1OC)CN(C(=O)[C@@H]1[C@H]3C(=O)O[C@H](c4ccccc4)[C@H](c4ccccc4)N3[C@H](c3ccccc3OCCO)[C@@]13C(=O)Nc1ccccc13)CC2 | 1.79 (inactive) | 0.829 | -2.18 | 0.829 (inactive) | 0.306 (inactive) | 0.876 (inactive)
13 | O=C(NCC(O)CO)[C@]1(Cc2ccccc2)N=C(c2ccc(OCCCO)cc2)O[C@@H]1c1ccccc1 (stereo not given in full) | 1.61 (inactive) | 0.776 | -1.62 | -4.2 (inactive) | -0.707 (inactive) | -0.655 (inactive)
14 | O=C1O[C@@H](c2ccccc2)[C@@H](c2ccccc2)N2[C@@H](c3ccc(O)cc3)[C@]3(C(=O)Nc4ccccc43)[C@@H](C(=O)N3CCN(c4ncccn4)CC3)[C@H]12 | 1.55 (inactive) | -0.278 | -1.46 | -2.96 (inactive) | -0.231 (inactive) | -0.242 (inactive)
15 | CCOC(=O)C1=CCC(c2cccc3ccccc23)N(S(=O)(=O)c2ccc(C)cc2)C1 (stereo not given) | 0.225 (inactive) | 0.449 | -1.77 | -1.57 (inactive) | 0.18 (inactive) | -0.129 (inactive)
